Assay outcomes: PubChem, National Center for Advancing Translational Sciences (NCATS)
Shown are actives, neighbours in structure and some others; about 3.3% of the full set was active somewhere.
LmPK inh: blocks Leishmania mexicana pyruvate kinase activity | Q27686 | purified LmPK, Kinase-Glo ATP luminescence, 1 h | Potency, µM (titrated, usually from 57.5 µM), usual class: inhibitors | actives 0.37% (n = 290,000) | AID 1721
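ATP generated from ADP (0.1 mM) and PEP (0.5 mM) by 0.1 nM LmPK over 1 h at room temperature (pH 7.2 imidazole buffer) was detected by coupled luciferase luminescence. Values were normalized to uninhibited and no-enzyme wells.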
Tb PYK inh: T. brucei pyruvate kinase inhibition | Q57TT1 | TbPYK enzyme, Kinase-Glo Plus ATP luminescence, 45 min | Potency, µM (doses to about 76.8 µM), most hits filed as inhibitors | actives 0.12% (n = 410,000); further: nearly all actives have a fitted effect of over 50% in size
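Activity of T. brucei pyruvate kinase was followed by Kinase-Glo Plus luminescence after the enzyme reacted 45 min at room temperature with 130 uM ADP (final) and substrate. Test compounds were added before ADP at multiple concentrations.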
Sm TGR inh: inhibitors of Schistosoma mansoni thioredoxin glutathione reductase; Q962Y6; purified TGR, DTNB reduction, TNB absorbance 405 nm; Potency, µM (highest dose often 114 µM), most hits filed as inhibitors; actives 3% (n = 360,000); further: nearly all actives have a fitted effect of over 60% in size
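Kinetic colorimetric format: TGR-catalysed, NADPH-driven DTNB reduction monitored via TNB absorbance. Enzyme dispensed at 20 nM; compound exposure 15 min at room temperature before reaction start.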
RE007 growth inh: less growth of the S. pombe RE007 Vpr strain. actives 0.21% (n = 360,000). Potency, µM (series often up to 92.2 µM), hits mostly inhibitors. S. pombe RE007 Vpr strain, BacTiter-Glo ATP luminescence, 24 h; active means well fitted falling curve with a large enough effect; inconclusive means small, poorly fitted or top-dose-only effect; inactive means no such curve, though single readings can be large or run the other way; further: nearly all actives have a fitted effect of over 50% in size
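Fission yeast RE007 carrying one integrated HIV-1 vpr copy, seeded at OD 0.01 in PMG+AL medium with 23 nL pinned compound. Grown 24 h at 30 degrees; viability read by BacTiter-Glo luminescence after 5 min.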
Giardia FBPA inh: inhibitors of Giardia lamblia fructose-1,6-bisphosphate aldolase. purified Giardia FBPA. Potency, µM (titrated, usually from 59.6 µM), usual class: inhibitors. actives 0.71% (n = 290,000). AID 2451; further: nearly all actives have a fitted effect of over 55% in size
Target sequence (A8B2U2 whole entry, looked up): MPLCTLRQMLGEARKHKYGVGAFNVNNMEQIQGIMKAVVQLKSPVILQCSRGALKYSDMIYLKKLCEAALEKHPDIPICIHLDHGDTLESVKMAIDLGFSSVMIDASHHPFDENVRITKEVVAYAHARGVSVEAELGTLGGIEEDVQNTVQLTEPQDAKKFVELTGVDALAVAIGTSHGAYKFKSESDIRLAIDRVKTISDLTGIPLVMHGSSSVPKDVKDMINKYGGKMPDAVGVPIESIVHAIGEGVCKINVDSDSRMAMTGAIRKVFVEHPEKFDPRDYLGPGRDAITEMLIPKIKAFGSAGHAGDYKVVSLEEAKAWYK
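Giardia FBPA (40 nM reagent) was preincubated 10 min at RT with compound (up to 57.5 uM final), then substrate plus GAPDH/TPI/NAD/arsenate coupling system with diaphorase/resazurin was added; resorufin fluorescence (525/598 nm) was read after 20 min.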
A number is an active result; . = inactive; ? = inconclusive; / = no result shown. Unless noted, the call rests on the fitted dose curve; in most records, active means well fitted curve in the direction sought with a large enough effect; inconclusive means small, poorly fitted or top-dose-only effect, or another doubt; inactive means no such curve, though single readings can be large; an effect the other way counts as inactive or inconclusive.

SMILES	LmPK inh	Tb PYK inh	Sm TGR inh	RE007 growth inh	Giardia FBPA inh
Cc1ccc2cc3cc(C(=O)N4CCN(C(=O)c5ccco5)CC4)sc3nc2c1	.	.	45µM	.	.
Cc1ccc(-c2csc(/C(C#N)=C(\O)CCl)n2)cc1	.	.	17.8µM	.	.
O=C(CCCn1c(=O)oc2ccccc21)N1CCc2ccccc2C1	.	.	.	.	.
CCOc1ccc(C(=O)CN2CCN(S(=O)(=O)c3ccc(F)cc3)CC2)cc1	.	.	25µM	.	.
CCCc1nnc2n1N=C(c1ccc(C)cc1)CS2	.	.	45µM	.	/
O=C(CCl)c1ccc(Cc2ncc(C(F)(F)F)cc2Cl)s1	.	.	8.9µM	.	.
COC(=O)c1ccc(N2C(=O)CC(N3CCN(C(=O)c4ccco4)CC3)C2=O)cc1 (stereo unspecified)	.	.	?	.	.
N#Cc1ccccc1NC(=O)COC(=O)c1cccs1	/	.	/	.	/
COC(=O)c1c(C)cc(O)c(C=O)c1O	/	.	/	?	/
CCCOc1ccc(C2C3=C(CCCC3=O)N(CC(=O)O)C3=C2C(=O)CCC3)cc1OCC	.	.	.	.	.
CCOC(=O)c1cc(S(=O)(=O)N2CCN(c3cccc(C)c3)C(C)C2)[nH]n1 (stereo unspecified)	/	.	.	/	/
COc1ccc(-c2nc(CS(=O)CC(=O)NC3CCCc4ccccc43)c(C)o2)cc1OC (stereo unspecified)	.	.	20µM	.	.
CCOc1ccc(N(CC(=O)Nc2ccc(Cl)cc2)S(C)(=O)=O)cc1	/	.	/	.	/
CCCCc1nc(Cl)c(CO)n1Cc1ccc(-c2ccccc2-c2nnn[nH]2)cc1	/	.	/	.	/
C(=C\c1ccccc1)/CSc1nnc(-c2cnccn2)n1Cc1ccco1	.	.	20µM	.	.
COc1cc(CNc2cccc3[nH]c(C(F)(F)F)nc23)cc(OC)c1	.	.	22µM	.	.
O=C(c1ccc(CS(=O)(=O)c2c(Cl)cccc2Cl)o1)N1CCCC1	.	.	35µM	.	.
Oc1ccc(N2CCN(C(c3ccncc3)c3nnnn3C3CCCC3)CC2)cc1 (stereo unspecified)	.	.	.	.	.
O=C(CCl)c1ccc2[nH]c(=O)oc2c1	.	.	11µM	.	.
CCc1ccc(C(=O)Cn2ncc(Cl)c(Cl)c2=O)cc1	.	.	?	.	.
Cc1oc(-c2ccccc2)cc1C(N)=O	.	.	.	.	.
CCCN1C(=O)/C(=C/c2ccc3c(c2)OCO3)NC1=S	.	.	.	.	.
CCOc1ccc(Nc2nc(N)c3ccccc3n2)cc1	.	?	.	?	?
CCOc1ccccc1-c1cc(-c2n[nH]c(=S)n2CC)c2ccccc2n1	.	?	.	.	?
O=C(Nc1ccc(Cl)c(S(=O)(=O)N2CCOCC2)c1)c1cn2ccccc2n1	.	.	.	.	.
SMILES	LmPK inh	Tb PYK inh	Sm TGR inh	RE007 growth inh	Giardia FBPA inh
COc1ccc(-c2nc(CS(=O)CC(=O)NC3CCC(C)CC3)c(C)o2)cc1OC (stereo unspecified)	.	.	35µM	.	/
COC(=O)c1[nH]c2ccc(C)cc2c1NC(=O)CN1CCN(c2ccc(F)cc2)CC1	.	.	.	.	.
COc1ccc(S(=O)(=O)N2CCCCC2)cc1NC(=O)c1ccc([N+](=O)[O-])o1	.	.	?	.	.
COc1ccc(S(=O)(=O)N2CCN(CC(=O)c3ccc(O)c(O)c3)CC2)cc1	.	?	20µM	.	/
CCC(Sc1nc(N)c(NC(=O)c2ccc(OC)cc2)c(=O)[nH]1)C(=O)O (stereo unspecified)	.	.	.	.	.
Nc1nc(Nc2ccccc2)nc2ccccc12	16µM	.	.	?	.
